Most compounds without a hit are left out; they make up all but 9% or so of the library.
ALDH1A1 inh: ALDH1A1 (human) enzyme inhibition. P00352. Purified ALDH1A1, NADH fluorescence, propionaldehyde substrate. Potency, µM (titrated, usually from 75.3 µM), for the others: top-dose activity, negative = inhibition, most hits filed as inhibitors. 220,000 tested, 7.3% active;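 note: potency is the fitted concentration of half-maximal effect; plate controls were no enzyme wells and a reference inhibitor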
HPGD inh: HPGD (human) dehydrogenase inhibition. P15428. purified HPGD, NADH fluorescence kinetic, PGE2 substrate. Potency, µM, inactives show at the top dose activity change, negative = inhibition, most hits filed as inhibitors. 150,000 tested, 4.3% active. AID 894; note: potency is the fitted concentration of half-maximal effect
Target sequence (P15428 whole entry, looked up): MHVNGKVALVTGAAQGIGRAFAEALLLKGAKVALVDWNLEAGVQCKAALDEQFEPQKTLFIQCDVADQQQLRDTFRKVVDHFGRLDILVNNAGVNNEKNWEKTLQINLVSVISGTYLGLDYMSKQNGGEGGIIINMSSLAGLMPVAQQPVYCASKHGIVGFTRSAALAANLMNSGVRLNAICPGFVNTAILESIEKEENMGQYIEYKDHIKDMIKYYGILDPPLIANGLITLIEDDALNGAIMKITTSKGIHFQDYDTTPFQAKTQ
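NADH formation kinetics: reaction with 30 uM PGE2 and 1 mM NAD+ (final), 20 nM enzyme, Tris-HCl pH 8 with Tween 20, after 15 min compound preincubation at room temperature. Fluorescence change, last versus first of five reads.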
IMPase cell inh: IMPase inhibition in cells. P97697. CHO-M1 cells, IP1 accumulation, HTRF TR-FRET ratio. inhibition (IP1 accumulation), % at 46.1 µM. 120,000 tested, under 10 active; active = well fitted curve in the direction sought with a large enough effect in the signal ratio, not every such curve was filed as active; inconclusive = small, poorly fitted or top-dose-only effect, or a change in a side signal; inactive = no such curve, though single readings can be large or run the other way; the % refers to the signal ratio;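 note: cells stimulated with carbachol in lithium chloride buffer; plate controls were DMSO basal wells for no effect and reference inhibitor wells for full effect; higher means more IMPase inhibition seen as more IP1 and lower FRET ratio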
Target sequence (P97697 whole entry, looked up): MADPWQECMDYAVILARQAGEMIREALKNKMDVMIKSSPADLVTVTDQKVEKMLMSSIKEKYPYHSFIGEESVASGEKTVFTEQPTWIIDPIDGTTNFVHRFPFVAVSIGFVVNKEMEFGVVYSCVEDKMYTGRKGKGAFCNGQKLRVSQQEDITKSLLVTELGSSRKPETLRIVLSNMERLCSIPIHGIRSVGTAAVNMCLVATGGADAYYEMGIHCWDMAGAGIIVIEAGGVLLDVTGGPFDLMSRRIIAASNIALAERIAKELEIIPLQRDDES
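CHO-M1 cells (CHO stably expressing M1 receptor), compound up to 46 uM final, stimulated with carbachol (50 uM as added) in buffer with 50mM LiCl, pH 7.4, 30 min at 37C. Cytosolic IP1 read by TR-FRET; AC50 from Hill fits.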
* hit, by the source's call; [ ] = remark or other dose. Unless noted, calls come from the whole dose curve; as a rule, active = well fitted inhibition curve with a large enough effect (not every such curve was filed as active); inconclusive = small, poorly fitted or top-dose-only effect, or another doubt; inactive = no such curve, though single readings can be large or run the other way. Unless noted, % is set by controls: 0 for no effect and ±100 for the full control effect.

Cn1cnnc1SCC(=O)Nc1sc2c(c1C#N)CCCCC2 was read as ALDH1A1 inh 7.1µM* and HPGD inh -13%.
For CC(C)C[C@@H](N)C(=O)Nc1ccc2ccccc2c1 the results were ALDH1A1 inh 4%[13.5 µM] and HPGD inh -9%.
`NC(=O)N1CC(O)CC1C(=O)Nc1ccc(Cl)c(Cl)c1` (stereo not given) gave ALDH1A1 inh 10%, HPGD inh -4% and IMPase cell inh -4.
`Fc1cccc(NC(=S)Nc2cccnc2)c1` gave ALDH1A1 inh -9%.
Screening CC(=O)N(CCCCN1C(=O)c2ccccc2C1=O)c1ccc(C)cc1 returned ALDH1A1 inh 0%, HPGD inh -12% and IMPase cell inh -1.
CCOC(=O)c1ccc(N2C(=O)CC(N(Cc3ccc4c(c3)OCO4)C(=O)Nc3ccccc3)C2=O)cc1 (stereo not given) was read as ALDH1A1 inh 13µM*, HPGD inh -9% and IMPase cell inh 8.
For O=C(O)CN1C(=O)c2cccc(Oc3ccc(Cl)cc3)c2C1=O the results were ALDH1A1 inh 5%, HPGD inh -9% and IMPase cell inh 0.
`Cc1ccc(CCNC(=O)C23CN(Cc4ccccc4)CC2C(c2cccc([N+](=O)[O-])c2)=NO3)cc1` (stereo not given) gave ALDH1A1 inh inconclusive, HPGD inh -18% and IMPase cell inh 11.
For O=C(NCc1ccco1)c1ccccc1-c1nc(-c2ccccc2)no1 the results were ALDH1A1 inh inconclusive, HPGD inh -28% and IMPase cell inh 10.
`CCCCCC(=O)NC(=S)Nc1cccc(C(C)=O)c1` gave ALDH1A1 inh inconclusive and HPGD inh 14µM*.
Screening CC1CCC(NC(=O)N(CCCl)N=O)CC1 (stereo not given) returned ALDH1A1 inh 13µM* and HPGD inh -9%.
For Cc1sc2nc(SCc3nc(-c4ccccc4)no3)n(-c3ccccc3)c(=O)c2c1C the results were ALDH1A1 inh 8%, HPGD inh -15% and IMPase cell inh -3.
For COc1ccc(/C=N/N=C2\SC(CC(=O)O)C(=O)N2c2ccccc2)c(OC)c1 (stereo not given) the results were ALDH1A1 inh 20µM* and HPGD inh -18%.
O=C(Oc1ccc2ccc(=O)oc2c1)c1cccs1 was read as ALDH1A1 inh inconclusive and HPGD inh -9%.
Screening CCN(CCCNC(=O)CN1C(=O)COc2ccccc21)c1ccccc1 returned ALDH1A1 inh -5%, HPGD inh 1% and IMPase cell inh 5.
CC(C)C(C(=O)O)N1C(=O)/C(=C/C=C/c2ccco2)SC1=S (stereo not given) was read as ALDH1A1 inh inconclusive, HPGD inh 3.5µM* and IMPase cell inh 5.
Screening Cc1cccc(CSCc2ccc(C(=O)NCC3CCCO3)o2)c1 (stereo not given) returned ALDH1A1 inh 4%.
`CCOC(=O)c1ccc(N=C2C(=S)N(c3ccc(C(=O)OCC)cc3)C(=N)N2/N=C/c2ccccc2)cc1` gave ALDH1A1 inh 2µM*, HPGD inh 22µM* and IMPase cell inh 10.
`Cc1cnc(CNc2cc(-c3cccc(NS(C)(=O)=O)c3)ncn2)cn1` gave ALDH1A1 inh -7%.
CN(CCOC(=O)CN1C(=O)c2ccccc2C1=O)C1=NS(=O)(=O)c2ccccc21 was read as ALDH1A1 inh 0%.
COCCNC(=O)CN(C(=O)Cn1nnc2ccccc21)c1cccc(C)c1C was read as ALDH1A1 inh -2%.
Screening CCOC(=O)Cc1csc(NC(=O)CSc2nc3sc(C(=O)O)c(C)c3c(=O)[nH]2)n1 returned ALDH1A1 inh -7%, HPGD inh inconclusive and IMPase cell inh -3.
`COc1ccc(-n2c(SCC(=O)NCCCN3CCCC3=O)nnc2C(C)N2CCCCC2)cc1` (stereo not given) gave ALDH1A1 inh 10%.
For COc1ccccc1NS(=O)(=O)c1ccc(NN=C2CCCCC2)c([N+](=O)[O-])c1 the results were ALDH1A1 inh -5% and HPGD inh -12%.
Screening O=C(Cn1nc(C(=O)O)c2ccccc2c1=O)Nc1ccc2c(c1)OCO2 returned ALDH1A1 inh 10%.
For O=C(Nc1cccc(Oc2ccc3c(c2)C(=O)NC3=O)c1)c1ccco1 the results were ALDH1A1 inh 5%, HPGD inh 20µM* and IMPase cell inh 3[1.84 µM].
Screening CCCCC/C=C\C[C@H](O)/C=C\c1cccc(C[C@H](O)CCCCO)n1 returned IMPase cell inh 17.
`COc1ccc(CC(=O)Nc2ccc(C(=O)Nc3ccccc3C(=O)O)cc2)cc1OC` gave ALDH1A1 inh 28µM*, HPGD inh -16% and IMPase cell inh -8.
Screening COC(=O)Nc1ccc(S(=O)(=O)N2CCC(C(=O)NC3CCCCC3)CC2)cc1 returned ALDH1A1 inh -8%.
Screening COc1ccccc1CNc1nc(-c2ccccc2CN(C)C)nc2ccccc12 returned ALDH1A1 inh -2% and HPGD inh -5%.
`CCNC(=S)NNC(=S)NCc1ccccc1` gave ALDH1A1 inh -3% and HPGD inh 28µM*.
Screening O=[N+]([O-])c1ccc(/C=N/N/C(=N/c2ccccn2)c2ccccn2)cc1 returned ALDH1A1 inh inconclusive, HPGD inh 28µM* and IMPase cell inh 9.
`CCOC(=O)N1CCC(N2CC34C=CC(O3)C(C(=O)Nc3ccc(F)cc3)C4C2=O)CC1` (stereo not given) gave ALDH1A1 inh -6%, HPGD inh 0% and IMPase cell inh 3.
Screening Cc1ccccc1OCC(=O)Nc1ccc2c(c1)Cc1ccccc1-2 returned ALDH1A1 inh -16% and IMPase cell inh 2.
`O=C(NNC(=O)c1cccs1)Nc1cccc(Cl)c1` gave ALDH1A1 inh 1%, HPGD inh -14% and IMPase cell inh 5.
Screening Cc1ccc(S(=O)(=O)Nc2ccc(NC(=O)c3cccs3)cc2)cc1 returned ALDH1A1 inh 28µM*.
For CCSC1=N/C(=C\c2ccc(OC)cc2)C(=O)N1 the results were ALDH1A1 inh 9.5µM* and HPGD inh inconclusive.
COC(=O)c1ccc(CN2CCN(C3CCCC3)C(CCO)C2)cc1 (stereo not given) was read as ALDH1A1 inh 10%.
Screening CCOC(=O)c1ccc(NC(=O)c2cn(CCC#N)nc2-c2ccc3c(c2)OCCO3)cc1 returned ALDH1A1 inh 3%, HPGD inh -21% and IMPase cell inh -3.
Screening NC(=O)c1sc(=S)n(-c2ccc(Br)cc2)c1N returned ALDH1A1 inh 0%, HPGD inh -29% and IMPase cell inh 1.
Screening Cc1ccc(/C=C/C(=O)CCC(=O)O)cc1 returned ALDH1A1 inh 11%.
Screening COc1ccc(-c2nc3ccccc3n3c(-c4ccccc4)c4c(=O)n(C)c(=O)n(C)c4c23)cc1 returned IMPase cell inh 0.
For Cc1cc(C)cc(Oc2ccc(NC(=O)C3CC=CCC3C(=O)O)cc2)c1 (stereo not given) the results were ALDH1A1 inh 2.8µM*.
Screening COc1ccc(OCC(=O)Nc2nc3ccc(NC(C)=O)cc3s2)cc1 returned ALDH1A1 inh 8%.
For COc1ccc(Cl)cc1C(=O)CSc1nnnn1C1CCCCC1 the results were ALDH1A1 inh 5µM*, HPGD inh -26% and IMPase cell inh 14.
Screening COc1ccc(/C=C2/CCc3ccccc3C2=O)cc1OC returned ALDH1A1 inh -14% and HPGD inh -16%.
Screening COc1ccc2[nH]c(I)c(CCNC(C)=O)c2c1 returned ALDH1A1 inh 1%, HPGD inh -23% and IMPase cell inh 1.

Assay outcomes: PubChem BioAssay, National Center for Advancing Translational Sciences (NCATS)
